Assay results reported in the supplement of paper PMC6555819.

Columns and labels:
Test in all cases: PBM binding z-score (relative to random genomic background probes); higher = stronger binding; sequences stand for … in GC…GCGATTGACAGCGTAGAATGAAGG
[1] = test system: FXR:RXRa (NR concentration 270 nM, RXRa partner concentration 90 nM)
Summary of the method: (§1)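 Custom Agilent 4×180K protein-binding microarrays carried double-stranded probes. Their 34-nt variable regions held direct-repeat seeds, single-nucleotide variants, half-site ablations and random human genomic background sequences. Arrays were incubated 1 h with ligand-free nuclear receptor dimers in PBS pH 7.4, 2% milk, 0.02% Triton X-100, 1 mM DTT, 0.2 mg/mL BSA and 0.4 mg/ml salmon testes DNA. Antibodies against each partner (one per run) detected binding, and scanned fluorescence was regression-normalized. Binding z-scores use random background probes as reference.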

[2] = test system: LXRa:RXRa (NR concentration 270 nM, RXRa partner concentration 90 nM)
Summary of the method: as §1

[3] = test system: LXRa homodimer (NR concentration 270 nM)
Summary of the method: as §1

[4] = test system: LXRb:RXRa (NR concentration 270 nM, RXRa partner concentration 90 nM)
Summary of the method: as §1

[5] = test system: LXRb homodimer (NR concentration 270 nM)
Summary of the method: as §1

[6] = test system: PPARa:RXRa (NR concentration 270 nM, RXRa partner concentration 90 nM)
Summary of the method: as §1

[7] = test system: PPARg:RXRa (NR concentration 180 nM, RXRa partner concentration 90 nM)
Summary of the method: as §1

[8] = test system: PPARg:RXRa 270nM:90nM, anti-RXR (NR concentration 270 nM, RXRa partner concentration 90 nM)
Summary of the method: as §1

[9] = test system: PPARg:RXRa 30nM:10nM, anti-RXR (NR concentration 30 nM, RXRa partner concentration 10 nM)
Summary of the method: as §1

[10] = test system: PPARg:RXRa 90nM:30nM, anti-RXR (NR concentration 90 nM, RXRa partner concentration 30 nM)
Summary of the method: as §1

[11] = test system: PPARg:RXRa DBDmut IVT, anti-RXR (DBD mutation: RXRa K156A/R161A, NR concentration 270 nM, RXRa partner concentration 90 nM)
Summary of the method: as §1

[12] = test system: PPARg:RXRa IVT, anti-PPARg (NR concentration 270 nM, RXRa partner concentration 90 nM)
Summary of the method: as §1

[13] = test system: PPARg DBDmut:RXRa IVT, anti-PPARg (DBD mutation: PPARg1 K132A/R137A, NR concentration 270 nM, RXRa partner concentration 90 nM)
Summary of the method: as §1

[14] = test system: PPARg DBDmut IVT, anti-PPARg (DBD mutation: PPARg1 K132A/R137A, NR concentration 270 nM)
Summary of the method: as §1

[15] = test system: PPARg homodimer (NR concentration 180 nM)
Summary of the method: as §1

[16] = test system: PXR:RXRa (NR concentration 270 nM, RXRa partner concentration 90 nM)
Summary of the method: as §1

[17] = test system: PXR homodimer (NR concentration 270 nM)
Summary of the method: as §1

[18] = test system: RARa:RXR (NR concentration 270 nM, RXRa partner concentration 90 nM)
Summary of the method: as §1

[19] = test system: RARa homodimer (NR concentration 270 nM)
Summary of the method: as §1

[20] = test system: RARb:RXRa (NR concentration 270 nM, RXRa partner concentration 90 nM)
Summary of the method: as §1

Sequence	PBM binding z-score [1]	PBM binding z-score [2]	PBM binding z-score [3]	PBM binding z-score [4]	PBM binding z-score [5]	PBM binding z-score [6]	PBM binding z-score [7]	PBM binding z-score [8]	PBM binding z-score [9]	PBM binding z-score [10]	PBM binding z-score [11]	PBM binding z-score [12]	PBM binding z-score [13]	PBM binding z-score [14]	PBM binding z-score [15]	PBM binding z-score [16]	PBM binding z-score [17]	PBM binding z-score [18]	PBM binding z-score [19]	PBM binding z-score [20]
GCTAGCAGGCCATTTGGGTCTCTCAATGACGGGC	-0.43	-0.541	-0.417	-0.913	-1.24	-0.217	-0.0162	-0.509	-1.01	-0.9	0.644	0.258	-0.858	-1.65	-0.8	-0.469	-0.68	-0.418	-1.34	0.0129
CAAACTAGGTCGAAGGTCAAAGTCGAGCCAACCA	5.22	4.73	2.22	4.63	0.602	6.98	12.4	10.2	10.9	12.7	6.36	7.65	2.75	1.51	3.56	4.98	1.03	6.95	1.29	4.16
AGAACGAGGGCACGCTGAGTTGATAGCAGAGTAG	0.783	0.47	-0.551	0.0516	-0.876	2.36	2.01	1.79	0.0193	0.94	4.13	3.81	0.29	-0.41	0.297	1.28	-0.0574	0.83	0.0569	2.52
TCTCGGAGGACATGAAGGTCAGAGCTTTCCAGAG	0.472	1.08	0.0663	1.15	-0.779	1.77	0.175	1.63	2.55	1.8	2.01	0.772	-0.736	-1.67	0.875	1.77	0.899	1.69	0.0257	2.63
ACTATTAGTTGAGACGAGGGCAACCGCTAGGTTG	0.861	0.155	-0.0789	0.0826	-0.113	0.374	0.327	0.207	-0.122	0.0431	0.0597	0.177	0.243	0.359	0.0959	1.55	0.226	0.773	0.0804	1.15
CGTCCAAGGTCAAAGGTGAGTGAAGAGATGACGG	7.3	5.66	0.771	4.65	1.11	6.66	8.58	7.77	5.88	7.38	4.29	5.13	0.48	-0.248	2.01	5.5	1.01	7.17	1.07	5.55
CCGACTGGGGCATAAGGTCACCATAAGCCAGCCC	3.25	3.18	0.732	2.78	-0.819	4.02	4.56	4.89	2.53	4.9	2.94	4.43	0.997	0.485	6.12	3.81	0.594	5.16	2.35	3.84
CCCACTGGGCCACGAAAGGTCATTGATTCAGTGA	3.78	5.11	5.17	4.22	0.369	4.8	4.92	4.99	1.85	3.53	4.55	6.02	1.73	0.623	3	5.57	1.48	5.51	1.31	4.1
